CHX counter – counter-screen hit for Shiga toxin inhibitors, cycloheximide; cell reporter, cycloheximide protein synthesis inhibition counterscreen; hit rate 12% among 300,000; max response, %; AID 2314; in the data active means max response mostly above about 13%, no sharp cut-off; inactive means mostly below about 14%; further: read at 38.3 µM for the half of the compounds with a filed dose; 0% is about no effect
Shiga inhibitor – inhibitors of Shiga toxin in Vero cells; inhibition, % at 38.7 µM; Vero cells, Shiga toxin protein synthesis inhibition reporter; AID 2315; hit rate 9.2% among 290,000; in the data active means inhibition mostly above about 28%, no sharp cut-off; inactive means mostly below about 43%; further: 0% is about no effect
AMA1 RON2 block – disrupts binding of P. falciparum AMA1 to RON2. AlphaScreen AMA1-biotinylated RON2 peptide binding. hit rate 0.2% among 360,000. Potency, µM (series often up to 58.2 µM), inactives show at the top dose activity change, negative = inhibition, hits mostly inhibitors;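 further: potency means the concentration at half of the fitted maximal effect; 0% = vehicle wells and -100% = peptide control; nearly all actives have a fitted effect of over 45% in size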
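AMA1 (3D7) with his tag at 25 nM final met compounds first, then biotinylated RON2 peptide at 25 nM; detection used donor plus acceptor beads, 10 µg/mL apiece, read by AlphaScreen after 30 min at room temperature.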
Pf growth 48h – P. falciparum growth inhibition at 48 hours (one generation); P. falciparum luciferase growth in erythrocytes, 48 h; AID 504832; hit rate 5.9% among 310,000; Potency, µM (titrated, usually from 28.7 µM), without a hit: at the top dose activity change, negative = inhibition, usual class: inhibitors; further: potency means the concentration at half of the fitted maximal effect; on the % scale 0 is the no-effect control and ±100 the full control effect
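Luciferase-expressing parasites in RBCs, 2% Hct / 0.1% parasitemia final; RPMI 1640 + 0.5% Albumax; 37 C, 5% CO2, one generation; luminescence read-out, lower signal = inhibition.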
Pf growth 96h – P. falciparum growth inhibition at 96 hours; P. falciparum luciferase reporter growth, 96 h; Potency, µM (doses to about 28.7 µM), for the others: at the highest dose activity change, negative = inhibition, usual class: inhibitors; hit rate 6.9% among 320,000; AID 504834; further: potency means the concentration at half of the fitted maximal effect; on the % scale 0 is the no-effect control and ±100 the full control effect
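Luminescence readout: decreased luciferase signal marks inhibited growth of reporter-expressing P. falciparum in infected red cells (2% hematocrit, 0.05% parasitemia final), exposed to compound two generations (96 h, 37 C, 5% CO2).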
SARS PLpro yeast – inhibitors of SARS-CoV papain-like protease in yeast; Potency, µM (doses to about 32.9 µM), for inactives: at the highest dose activity, positive = growth rescue, usual class: activators; hit rate 0.19% among 330,000; AID 485353; S. cerevisiae expressing SARS-CoV PLpro, growth rescue; calls by dose curve; further: potency means the concentration at half of the fitted maximal effect; 0% is about no effect; nearly all actives have a fitted effect of over 55% in size
An asterisk follows results filed as active; ? = inconclusive; . = no result shown; [ ] = another dose, or the depositor's remark. Rows were chosen to be rich in hits. Some 19% of all compounds tested hit in one or more screens of this group. Unless noted, the call rests on the fitted dose curve; in most records, active means well fitted curve in the direction sought with a large enough effect; inconclusive means small, poorly fitted or top-dose-only effect, or another doubt; inactive means no such curve, though single readings can be large; an effect the other way counts as inactive or inconclusive.

SMILES	CHX counter	Shiga inhibitor	AMA1 RON2 block	Pf growth 48h	Pf growth 96h	SARS PLpro yeast
CN(CC(=O)Nc1c(Cl)cccc1Cl)C(=O)C1CCN(C(=O)Nc2ccccc2)CC1	.	.	9%	?	-3%	-6%
COc1ccc2nc(NC(=O)CCn3cccc3)sc2c1	16*	13	-8%	55%	20%	10%
COc1ccc(-c2cc(C(=O)NN)n(-c3ccccc3)n2)cc1	25*	78*	12%	25%	?	-18%
CC(Sc1ccccc1)C(=O)Nc1ccc(N2CCOCC2)cc1 (stereo unspecified)	9	34	-1%	.	45%	13%
COc1ccc(NC(=O)C(C)Sc2ccccc2)cc1 (stereo unspecified)	55*	88*	2%	.	-10%	0%
COc1cc(/C=C(\C#N)C(=O)NCc2ccccc2)ccc1OCc1ccc(C(=O)O)cc1	1	19	-8%	13µM*	?	1%
N#Cc1ccc(Oc2cccnc2)cc1C#N	-2	-10	-2%	10%	?	5%
C/C(N)=C(/C#N)C(=O)COC(=O)c1cc2c(s1)CCC(C)C2 (stereo unspecified)	68*	93*	-10%	44%	71%	-1%
CCOC(=O)c1ccc(NC(=S)NC(=O)c2nn(CC)cc2Br)cc1	-3	18	11%	10%	3%	-14%
CC1CCCCC1NC(=O)CN1CCC(O)(c2ccc(F)cc2)CC1 (stereo unspecified)	2	-15	0%	8%	76%	0%
CNC(=O)COC(=O)c1cc2c(s1)CCCC2	24*	47	-3%	14%	26%	-1%
Cc1ccc(-n2nnc(-c3cccnc3Cl)n2)cc1	47*	87*	2%	143%	179%	-2%
O=C1NCCCC2c3cc(O)c4ccccc4c3OC12N1CCCCC1 (stereo unspecified)	12	20	.	8.3µM*	20%	0%
CC(CCC(=O)O)C1CCC2C3CC(O)C4CC(O)CC[C@]4(C)C3CCC12C (stereo partly specified)	.	.	-10%	.	.	.
O=c1[nH]c(/C=C/c2ccc(Br)cc2)nc2ccccc12	45*	85*	5%	76%	0%	0%
O=S(=O)(NCC[C@@H]1CC[C@H](NS(=O)(=O)c2cccc(F)c2)[C@@H](CO)O1)c1cccc(F)c1	.	.	33%	.	.	.
CCc1nc2c(OCCC3CCCCC3)cccn2c1N(C)C(=O)c1ccc(OC)cc1	.	.	-11%	.	.	.
COc1cccc2cc(-c3nc(-c4cccs4)cs3)c(=O)oc12	37*	127*	21%	34%	?	4%
CCOC(=O)C(Cc1cc(N)c(Oc2ccc(OC)cc2)c(N)c1)NC(C)=O (stereo unspecified)	.	.	-7%	.	.	.
Cc1ccccc1/C=N/Nc1ncnc2nc[nH]c12	21*	72*	6%	-15%	8%	-1%
Cc1ccc(-n2ncc3c(N4CCC5(CC4)OCCO5)ncnc32)c(C)c1	-3	3	9%	.	5.2µM*	6%
CCc1ccc(-c2nc(-c3ccncc3)no2)cc1	42*	85*	12%	14%	-23%	-10%
CC(C)N(C(=O)COC(=O)[C@H](C)NC(N)=O)c1ccccc1	-3	-16	-12%	-7%	5%	-1%
CN1C(=O)[C@H]2[C@@H](c3ccccc3)N[C@]3(CCCN(Cc4ccc(F)cc4)C3=O)[C@H]2C1=O	.	.	-8%	.	.	.
O=C(Nc1cccc(-c2nnc(-c3ccccc3)o2)c1)c1ccco1	6	11	-3%	0%	?	-1%
SMILES	CHX counter	Shiga inhibitor	AMA1 RON2 block	Pf growth 48h	Pf growth 96h	SARS PLpro yeast
CC(C)C(=O)NC(=S)N1CCc2ccccc21	-2	9	24%	10%	-15%	26%
CC(C(=O)N1CCN(Cc2ccc3c(c2)OCO3)CC1)c1ccc([N+](=O)[O-])cc1 (stereo unspecified)	3	5	1%	-24%	15%[5.75 µM]	1%
O=C1c2cccc3c2[C@@H](CCC3)CN1[C@@H]1CN2CCC1CC2	.	.	.	12µM*	-104%	.
CC(C)(C)c1cc(C(=O)NN)n(Cc2ccc(F)cc2)n1	-4	9	42%	?	?	0%
CS(=O)(=O)Nc1ccc(C(=O)Nc2ccc3c(c2)OCCO3)cc1	25*	55	26%	.	97%	6%
O=C(CCN1CCCCC1)Nc1ccc2c(c1)C(=O)c1ccc(NC(=O)CCN3CCCCC3)cc1C2=O	-8	-14	.	.	.	.
Cc1ccccc1/C=c1\s/c(=C\C(=O)C(C)(C)C)[nH]c1=O	24*	42	-8%	.	?	10%
O=C(CCc1nnc(CCCCc2ccccc2)o1)NCc1cccc(F)c1	1	13	8%	-8%	?	0%
Cc1nc2c(=O)[nH]n(C)c2nc1C	.	.	-7%	.	.	.
Cc1ccc(N/N=C(\Cc2nc3ccccc3[nH]2)c2ccccc2)cc1	35*	48*	25%	9.3µM*	?	19%
O=S(=O)(Cc1noc(-c2ccccc2Cl)n1)c1ccccn1	41*	72*	?	253%	138%	0%
COc1ccccc1NC(=O)c1coc(=O)c(Br)c1	77*	104*	-15%	15%	24%	-4%
CC(C)C[C@@H](CO)NC(=O)CC[C@H](NC(=O)OC(C)(C)C)C(=O)N(Cc1ccccc1)Cc1ccccc1	.	.	-2%	.	.	.
CCCCNc1c(-c2ccc(SC(C)CC)cc2)nc2ccccn12 (stereo unspecified)	.	.	6%	-71%	-86%	-2%
CCNC(=O)C1(C)CCN(C(=O)c2ccc(C(=O)OC)cc2)C1 (stereo unspecified)	.	.	8%	.	.	.
CC1(C(=O)NCCN2CCOCC2)C=CC2(CCCCC2)N1C(=O)c1ccccc1 (stereo unspecified)	26*	33	-6%	9%	?	7%
COc1cccc(/C=N/NC(=O)NC2CCCCC2)c1O	34*	52*	79%	?	?	-1%
CC(=O)c1ccc(OCCCC(=O)OCC(=O)N2CCN(c3ccccc3)CC2)cc1	-2	-7	1%	.	9.3µM*	-3%
CCC(C(=O)O)C1CCC(C)C(C(C)C(O)C(C)C(=O)C(CC)C2OC3(C=CC(O)[C@@]4(CC[C@](C)(C5CC[C@@](O)(CC)C(C)O5)O4)O3)C(C)CC2C)O1 (stereo partly specified)	.	.	.	0.43µM*	0.21µM*	.
O=C(Oc1ccc(-c2nnco2)cc1)N1CCCCC1	25*	35*	24%	40%	.	-4%
O=C(NCc1ccc(Cl)cc1)C1CCN(S(=O)(=O)c2ccc(F)cc2)CC1	-4	-5	0%	-4%	23%	0%
CCO[C@H]1OC(C(=O)N2CCN(C)CC2)=C[C@@H](c2ccc3c(c2)OCO3)[C@@H]1CCCO	1	-3	6%	8%	?	-1%
CC1(C)CC2(C)CC(=O)C1C(C(=O)O)C2C(=O)O (stereo unspecified)	.	.	-7%	.	.	.

Screening data as filed in PubChem BioAssay.
